Screening results deposited in PubChem by National Center for Advancing Translational Sciences (NCATS).
GPR32 ag – agonists of human resolvin D1 receptor DRV1 (GPR32) | O75388 | CHO-K1 GPR32 beta-arrestin PathHunter luminescence, 90 min; zero percent set by DMSO-only wells | activation, % at 76.9 µM | hit rate 2.5% among 48,000;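 active = activation of at least 60% and not above a set upper limit, about 1 call in 100 departs from these limits; inconclusive = activation of 40% to 60%, or above that upper limit; inactive = activation under 40%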; also: 0% is about no effect
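Agonism was scored by beta-Gal fragment complementation (chemiluminescent read, 1 h detection at ambient temperature) reporting beta-arrestin binding to GPR32 in engineered CHO-K1 cells. Compound treatment lasted 90 min at 37 C, normalized to a DMSO basal control.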
GALK inhibitor – inhibits human galactokinase; AID 1347072; Potency, µM (highest dose often 57.5 µM), without a hit: at the top dose activity, negative = inhibition, actives largely listed as inhibitors; recombinant GALK, Kinase-Glo ATP luminescence, 1 h; 44,000 tested, under 10 active; P51570;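 also: plate controls were full GALK reaction for no effect and reaction lacking GALK for full effect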
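Compounds were pinned into ATP buffer, then GALK-galactose mix was added (final 5 nM enzyme, 35 uM ATP, 100 uM galactose, pH 8.0). After 1 h at room temperature, Kinase-Glo Plus was added and luminescence read.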
B2AR arrestin ag – ADRB2 beta-arrestin recruitment | P07550 | HTLA Tango cells, beta-arrestin recruitment, luciferase luminescence, 18 h | Potency, µM (titrated, usually from 46.1 µM), usual class: activators | 44,000 tested, under 10 active | AID 1347077;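 also: potency is read from the fitted curve at half-maximal effect; 0% = DMSO and full agonism = EC100 isoproterenol or metaproterenol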
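First, Tango cells carrying beta2-AR and beta-arrestin fusions received compound up to 46 microM. After 18 hr at 37 degrees C, luciferase substrate was added for 15 minutes, then luminescence gave %Activity for curve fitting.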
GALC G270D up – galactocerebrosidase G270D activity enhancement, cell-based; P54803; 145M-Twi-hGALC-G270D cells (Twitcher mouse brain line with human GALC G270D), HMU-beta-Gal fluorescence, 48 h; Potency, µM (highest dose often 57.5 µM), most hits filed as activators; hit rate 0.1% among 45,000; AID 1159614; also: potency is read from the fitted curve at half-maximal effect; 0% is about no effect; nearly all actives have a fitted effect of over 65% in size
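Mutant human GALC (G270D), stably expressed in a Twitcher mouse brain cell line lacking endogenous GALC, is measured in live-treated cells via 6-hexadecanoylamino-4-methylumbelliferyl-β-galactoside hydrolysis (0.1 mM final, pH 5.2) with fluorescent detection.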
TSG101-PTAP inh – inhibitors of HIV-1 PTAP binding to human TSG101, validation; Q99816; Fluorescence polarization, FITC-PTAP peptide/Tsg101, 20 min; Potency, µM (series often up to 115 µM), hits mostly inhibitors; 44,000 tested, under 10 active; AID 1347069; also: potency is read from the fitted curve at half-maximal effect; 0% is about no effect
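FITC-labeled PTAP peptide (50 nM final) binding to Tsg101 binding domain (10 uM final) read by fluorescence polarization after 20 min at r.t. in HEPES pH 7.5 buffer. Actives by CRC class, <25 µM.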
FH mod – Identification of activators of human fumarate hydratase by quantitative high-throughput screening; Fumarate hydratase, mitochondrial (Homo sapiens), P07954; Potency, µM (doses to about 79.9 µM), for the others: at the top dose activity change, negative = inhibition, usual class: inhibitors; FH coupled MDH/diaphorase resazurin fluorescence, 15 min; hit rate 0.22% among 54,000; AID 1347055, 2019; also: potency is read from the fitted curve at half-maximal effect; % is scaled to controls: 0 for no effect and ±100 for the full control effect; the screen sought activators but most active calls are inhibition curves; nearly all actives have a fitted effect of over 45% in size
Target sequence (P07954 whole entry, looked up): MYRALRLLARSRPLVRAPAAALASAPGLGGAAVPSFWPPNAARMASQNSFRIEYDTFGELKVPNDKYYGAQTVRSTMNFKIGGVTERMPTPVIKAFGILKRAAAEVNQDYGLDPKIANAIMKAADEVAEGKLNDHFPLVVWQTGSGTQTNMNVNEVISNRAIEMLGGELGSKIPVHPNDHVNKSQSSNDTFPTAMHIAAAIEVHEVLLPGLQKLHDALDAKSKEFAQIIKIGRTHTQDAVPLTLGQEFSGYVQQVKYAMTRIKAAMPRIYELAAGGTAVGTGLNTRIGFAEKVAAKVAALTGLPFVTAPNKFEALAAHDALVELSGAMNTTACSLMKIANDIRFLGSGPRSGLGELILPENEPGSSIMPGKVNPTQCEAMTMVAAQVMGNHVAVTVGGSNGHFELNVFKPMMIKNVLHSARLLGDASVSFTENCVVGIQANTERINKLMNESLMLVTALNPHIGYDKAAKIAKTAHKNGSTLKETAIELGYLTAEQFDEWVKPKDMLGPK
Numbers without * were called inactive; i = inactive; ? = inconclusive; . = no result shown; [ ] = remark or other dose. Most compounds without a hit are left out; they make up all but 2.8% or so of the library. Unless noted, calls follow the shape of the dose curve; as a rule, active = well fitted curve in the direction sought with a large enough effect; inconclusive = small, poorly fitted or top-dose-only effect, or another doubt; inactive = no such curve, though single readings can be large; an effect the other way counts as inactive or inconclusive.

SMILES	GPR32 ag	GALK inhibitor	B2AR arrestin ag	GALC G270D up	TSG101-PTAP inh	FH mod
COc1ccc(Cl)cc1NC(=O)Cn1nnc(C(=O)NCc2ccc3c(c2)OCO3)c1N	112*	1%	i	i	i	0%
CC(=O)c1ccc(N2CCN(C(=O)C3CCN(S(=O)(=O)c4ccc(Br)s4)CC3)CC2)cc1	87*	5%	i	i	i	-24%
COc1cccc(C(=O)N2CCC(c3nc4ccccc4s3)CC2)c1	95*	4%	i	i	i	-10%
CCc1ccc(NC(=O)CSc2nc3n[nH]c(C)c3c(=N)n2-c2ccccc2C)cc1	62*	-2%	i	i	i	-1%
Cc1cc2[nH]c(=O)c(=O)[nH]c2cc1S(=O)(=O)N1CCN(c2ccccc2F)CC1	70*	-7%	i	i	i	-12%
CN(C1CCCCC1)S(=O)(=O)c1ccc(C(=O)Nc2sc3c(c2C(N)=O)CC(C)(C)NC3(C)C)cc1	118*	2%	i	i	i	-6%
Cc1ccc(NC(=O)/C(C#N)=C/c2cc(C)n(-c3ccc(Br)cc3)c2C)cc1C	63*	-18%	i	i	i	-12%
N#Cc1cccc(CN2CCC(N(Cc3cccnc3)C(=O)Nc3ccccc3-c3ccccc3)CC2)c1	.	.	.	.	.	-5%
Cc1ccc(C)c(Nc2cc(C(=O)NCCCN(C)C3CCCCC3)c3ccccc3n2)c1	-9	6%	i	i	i	2%
COc1ccc(OCC(=O)Nc2cc(-c3ccccc3F)nn2-c2ccccc2)cc1	91*	0%	i	i	i	-6%
O=C(O)C1=CC(=C(c2ccc(O)c(C(=O)O)c2)c2ccc(O)c(C(=O)O)c2)C=CC1=O	-15	.	.	.	.	16µM*
O=C(CCCN1C(=O)C(c2ccccc2)Oc2cccnc21)Nc1ccccc1C(F)(F)F (centres undefined)	-7	3%	i	i	i	-25%
Cc1cc(NC(=O)C2CCN(S(=O)(=O)c3ccc(Br)s3)CC2)ccc1Br	76*	3%	i	i	i	-6%
CN1CCc2cc3c(cc2C(=O)Cc2cc4c(cc2C1)OCO4)OCO3	.	.	.	.	.	0%[53.3 µM]
Cc1cccc(C)c1Nc1c(-c2ccccn2)nc2ccc(Cl)cn12	-22	4%	i	i	i	-4%
CCOc1ccc(CCNC(=O)CN2CCN(Cc3ccc(F)cc3Cl)C2=O)cc1OCC	75*	-7%	i	i	i	-6%
O=C(NCc1ccc(Cl)cc1Cl)c1cccc(N2CCCS2(=O)=O)c1	62*	2%	i	i	i	0%
CC1=C[C@@H]2[C@H]3[C@@H]4O[C@@](C)(CC[C@H]4O)[C@H]3CC(=O)[C@]23C(=O)N[C@@H](CC(C)C)[C@@H]3[C@@H]1C	.	.	.	.	.	0%[53.3 µM]
Cc1ccc(-n2ncc3c(NCCCN4CCOCC4)ncnc32)cc1Cl	14	-1%	i	i	i	-14%
O=C(Cn1c(=O)nc(-c2ccccc2)c2cc(Cl)ccc21)NCCCc1ccccc1	94*	-14%	i	i	i	-9%
COc1ccccc1N1CCN(CC(O)COc2ccc(Cl)c(C)c2)CC1 (centres undefined)	118*	0%	i	i	i	-4%
CC(C)(C[C@@](O)(Cc1cc2ccncc2[nH]1)C(F)(F)F)c1cc(F)ccc1O	.	.	.	.	.	-8%
CN1CCc2c(sc3c2C(=O)NC(c2ccc(OC(=O)c4ccc(Cl)cc4)cc2)N3)C1 (centres undefined)	33	-1%	i	i	i	-8%
C=Cc1ccc(Cn2c(C(=O)O)c(CNCc3ccc(F)cc3)c3ccc(C)cc32)cc1	91*	-1%	i	i	i	-28%
CCOC(=O)c1noc2ncn(CC(=O)Nc3ccc(C)c(F)c3)c(=O)c12	76*	2%	i	i	i	-9%
SMILES	GPR32 ag	GALK inhibitor	B2AR arrestin ag	GALC G270D up	TSG101-PTAP inh	FH mod
CCOC(=O)c1ccc(NC(=O)c2ccc(-c3cccc(Cl)c3C)o2)cc1	-7	0%	i	i	i	-14%
CCOc1ccc(C(=O)NCCc2csc(-c3cccc(F)c3)n2)cc1OCC	3	0%	i	i	i	-10%
O=C1OC2(c3ccccc31)c1cc(Br)c(O)c(Br)c1Oc1c2cc(Br)c(O)c1Br	68*	.	.	i	.	?
COc1ccccc1C(=O)Nc1cc2c(cc1N1CCOCC1)n(C)c(=O)n2C	-5	-3%	i	.	i	.
C[C@H]1CC[C@@]2(OC1)O[C@H]1CC3C4CC=C5C[C@H](O)C[C@@H](O[C@@H]6O[C@@H](C)[C@H](O)[C@@H](O)[C@H]6O[C@@H]6O[C@@H](C)[C@H](O)[C@@H](O)[C@H]6O)[C@]5(C)C4CC[C@]3(C)[C@H]1[C@@H]2C (some centres undefined)	.	.	.	.	.	14%[20.6 µM]
O=C(Nc1ccc(F)c(Cl)c1)C1CCCN1S(=O)(=O)c1ccc(F)cc1 (centres undefined)	83*	0%	i	i	i	-5%
CCOCCn1ccc2c(OCC(=O)Nc3cccc(F)c3)cccc2c1=O	77*	-4%	i	i	i	-7%
Cc1c(-c2ccnn2C)cc(C(=O)NCc2ccc(S(C)(=O)=O)cn2)c(=O)n1-c1cccc(C(F)(F)F)c1	.	.	.	.	.	3%
COc1cccc(-c2nn3c(=O)cc(CN4CCN(C(=O)/C=C/c5ccccc5)CC4)nc3s2)c1	46	0%	i	i	i	7%
C[C@H](O)[C@H](O)/C=C/c1cccc(O)c1CO	.	.	.	.	.	7%
COc1ccc(C(=O)NCCc2csc(-c3ccc(Cl)cc3)n2)c(OC)c1	70*	-1%	i	i	i	35µM*
CCN(CC)S(=O)(=O)c1ccc2c(c1)N(CC(=O)N1CCN(c3cc(Cl)ccc3C)CC1)C(=O)CO2	-8	0%	i	i	i	1%
COc1ccccc1-c1nc(CNC(=O)Nc2ccccc2)c(C)o1	23	0%	i	i	i	-3%
O[C@@H](CNC[C@H](O)[C@H]1CCc2cc(F)ccc2O1)[C@@H]1CCc2cc(F)ccc2O1	62*	.	.	i	.	-3%[53.3 µM]
Nc1c(C(=O)NCc2ccc3c(c2)OCO3)nnn1CC(=O)Nc1ccc(Br)cc1	61*	0%	i	i	i	-3%
COc1ccc(NC(=O)c2c(NC(=O)c3ccncc3)sc3c2CCC(C(C)(C)C)C3)cc1 (centres undefined)	66*	0%	i	i	i	-14%
